esBAF inh: SWI/SNF esBAF complex inhibition; actives 2% (n = 350,000); reporter increase, % at 12.5 µM; mouse ES cells, Bmi1-luciferase knock-in reporter, 24 h; 100% = twice the neutral-well signal; in the data active = activation above about 40%;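 also: a rise in the Bmi1 reporter signal indicates esBAF inhibition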
LMP1 NFkB inh: Epstein-Barr LMP1 NF-kappaB reporter inhibition; LMP1-induced NF-kappaB luciferase reporter cells, luminescence; inhibition, % at 12.5 µM; actives 0.69% (n = 350,000); AID 504558; in the data active = inhibition above about 41%
TRPM1 prom inh: inhibitors of MITF-driven TRPM1 promoter in melanoma cells; AID 488899; actives 0.83% (n = 330,000); inhibition, % at 12.5 µM; SK-MEL-5 TRPM1 promoter luciferase, 24 h;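 active = mean inhibition across replicates of 60% or more, whatever share of single replicates reaches that level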
MITF TRPM1 HTS: activators of MITF-driven TRPM1 promoter activity in SK-MEL-5 cells; activation, % at 12.5 µM; actives 0.75% (n = 300,000); AID 588334; SK-MEL-5 TRPM1-promoter luciferase, 24 h; % of positive control, neutral wells = 0;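 active = mean activation of at least 80% with every replicate also reaching 80%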
Statin myotox sup: protects C2C12 myotubes from simvastatin toxicity; ATP luminescence, 48 h; scaled: DMSO 0, geranylgeraniol control 100; rescue of ATP level, % at 7.49 µM; actives 0.78% (n = 330,000); AID 602340;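 active = mean ATP rescue above about 67%, or every replicate alone reaching that limit, limit read from the data, passing the limit was not always enough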;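 also: myotubes were challenged with 10 µM simvastatin during compound exposure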
Wnt act: activators of Wnt/beta-catenin signaling; AID 743398; Wnt/beta-catenin reporter cell assay, activator, plate reader; actives 1.2% (n = 300,000); activation, % at 9.35 µM; in the data active = activation above about 30%, passing the limit was not always enough
Of the large screens only hits and unclear results are named; the others gave an inactive call. Sampled rows, rich in hits. Any-hit rate of the full collection: about 4%.

c1ccc(CCNc2ncnc3c2cnn3-c2ccccc2)cc1	esBAF inh 72.3 (no result: Wnt act)
O=C(COc1cccnc1[N+](=O)[O-])Nc1ccc2c(c1)CCC2	none (no result: esBAF inh, Statin myotox sup)
Cn1cccc1C(=O)NC(=O)COC(=O)c1ccc(S(C)(=O)=O)c([N+](=O)[O-])c1	TRPM1 prom inh 86 (no result: Wnt act)
C[C@H]1CN([C@@H](C)CO)C(=O)Cc2cc(NC(=O)NC3CCCCC3)ccc2O[C@H]1CN(C)CC1CCCCC1	none (no result: LMP1 NFkB inh, TRPM1 prom inh, MITF TRPM1 HTS, Wnt act)
Cn1ncc(N=Cc2ccccc2O)c1C(=O)Nc1ccccc1	Statin myotox sup 118
O=C(Nc1ccccc1Cl)c1ccc(C(=O)Nc2ccccc2Cl)cc1	LMP1 NFkB inh 84.9 (no result: esBAF inh, Statin myotox sup)
CCN(CC(=O)Nc1ccccc1C(F)(F)F)C(=O)c1ccccc1Sc1ccccc1C#N	none
C[C@H]1CN([C@@H](C)CO)C(=O)c2cc(-c3ccccc3)cnc2O[C@H]1CN(C)C(=O)Nc1ccccc1F	none (no result: LMP1 NFkB inh, TRPM1 prom inh, MITF TRPM1 HTS, Wnt act)
Cc1ccc(O)c(NC(=O)c2cc(-c3ccccc3Cl)on2)c1	esBAF inh 52 (no result: MITF TRPM1 HTS)
CCOC(=O)c1ccc(NC(=O)c2nc[nH]c2C(=O)NC2CCN(C(=O)OC(C)(C)C)CC2)cc1	none
O=C(c1ccccc1)N1CCC(CC2CC(c3cccc(Br)c3)=NO2)(C(=O)NCC2CCCCC2)CC1 (stereo not drawn)	none (no result: Wnt act)
Cc1nonc1CN(C)C(=O)c1cc(COc2ccc(F)cc2Cl)on1	none
[N-]=[N+]=CC(=O)c1ccnc(C(=O)C=[N+]=[N-])c1	Statin myotox sup 93.6 (no result: MITF TRPM1 HTS)
CC(=NNC(=S)Nc1ccc(C)cc1)c1ccccn1	LMP1 NFkB inh 62
CC(C)(C)c1ccc(/C=C2\CCn3c2nc2cc(C(=O)O)ccc2c3=O)cc1	none (no result: Wnt act)
Cc1ccc(/C=C/C(=O)Nc2nccs2)o1	esBAF inh 60
COc1cc(C(N)=O)ccc1OCc1ccccc1	Statin myotox sup 117
N#C/C(=N\Nc1ccc(Cl)c(Cl)c1)C(=O)C1CC1	Wnt act 39 (no result: esBAF inh, MITF TRPM1 HTS, Statin myotox sup)
CCCn1ncc(C(=O)N(C)C2CCCN(Cc3ccccc3F)C2)c1C (stereo not drawn)	none
COc1ccc(-c2csc(NC(=O)C3CSC4(C)CCC(=O)N34)n2)c(OC)c1 (stereo not drawn)	none
CC(C)COC(=O)N(C)C[C@H]1OCc2cn(nn2)CCCC(=O)N([C@H](C)CO)C[C@@H]1C	none (no result: TRPM1 prom inh, MITF TRPM1 HTS)
CNC(=O)c1nc(C)n(-c2ccc(Cl)cc2Cl)n1	none
NNc1nc(-c2ccccc2Cl)nc2sc3c(c12)CCCC3	Wnt act 46 (no result: esBAF inh, Statin myotox sup)
CC(C)COC(=O)N(C)c1ccc(C(O)(C(F)(F)F)C(F)(F)F)cc1	esBAF inh 45 (no result: Statin myotox sup)
COc1ccccc1NC(=O)C(=O)c1cn(CC(=O)N2CCCC2)c2ccccc12	esBAF inh 71.9
CCC(C)NC(=O)CSc1nnc(-c2ccc(C(C)(C)C)cc2)n1C (stereo not drawn)	none
CC(=O)c1cccc(OCc2cc(C(=O)NCc3nc(C)c(C)s3)no2)c1	esBAF inh 48.0
O=C(NCCSc1ccccc1)c1ccccc1	none (no result: Wnt act)
COn1c(-c2ccccc2)nc2ccc(Cl)cc21	esBAF inh 65 (no result: MITF TRPM1 HTS, Wnt act)
COc1ccc(C(=O)Nc2nnc(SCC(=O)NC3CC3)s2)cc1	LMP1 NFkB inh 45
Nc1nc(COC(=O)c2ccco2)nc(Nc2ccccc2)n1	esBAF inh 47.8 (no result: TRPM1 prom inh, MITF TRPM1 HTS)
CO[C@H]1CN(C)C(=O)c2ccc(NC(=O)c3ccccc3F)cc2OC[C@@H](C)N(C)C[C@@H]1C	none (no result: LMP1 NFkB inh, TRPM1 prom inh, MITF TRPM1 HTS, Wnt act)
Nc1c(Cl)cc(Cl)cc1C(=O)OCC(=O)NC1CC1	Statin myotox sup 70 (no result: Wnt act)
CCOC(=O)c1c(-c2ccccc2)cn2c(C)cc(C)nc12	esBAF inh 62.8
Cc1ccccc1NC(=O)/C=C/c1ccc([N+](=O)[O-])s1	TRPM1 prom inh 92 (no result: esBAF inh, Statin myotox sup, Wnt act)
CC1CC(C)(C)N2C(=O)C3(Nc4ccccc4S3)c3cccc1c32 (stereo not drawn)	none (no result: Wnt act)
COc1ccc(/C=C/C(=O)N2CCC(c3ccccc3)C2)cc1 (stereo not drawn)	none (no result: esBAF inh, Statin myotox sup)
c1ccc(OCCSc2nnnn2-c2ccccc2)cc1	MITF TRPM1 HTS 90.2 (no result: Wnt act)
COc1ccccc1OCc1cc(C(=O)N2CCN(C)C(c3ccccc3)C2)no1 (stereo not drawn)	Wnt act 41 (no result: esBAF inh, Statin myotox sup)
Cc1ccc(N=C2SCCCN2C(=O)C2=COCCO2)cc1Cl	none
CC=Cc1ccc2n(c1=O)C[C@@H]1[C@@H](CO)[C@H](C(=O)Nc3ccc(-c4ccccc4)cc3)N(CC)[C@H]21 (mixture of isomers)	none (no result: LMP1 NFkB inh, TRPM1 prom inh, MITF TRPM1 HTS, Wnt act)
COC(=O)c1ccc2nc(-c3ccc(S(C)(=O)=O)cc3)cn2c1	none
CN1CCN(/C=N/c2sc3c(c2C#N)CCCCC3)CC1	esBAF inh 81 (no result: Wnt act)
COCC#Cc1cnc2c(c1)C(=O)N([C@@H](C)CO)C[C@@H](C)[C@@H](CN(C)Cc1ccc(-c3ccccc3)cc1)O2	none (no result: LMP1 NFkB inh, TRPM1 prom inh, MITF TRPM1 HTS, Wnt act)
Cn1c(CNS(=O)(=O)c2cccc(Cl)c2)cc(=O)n(C)c1=O	none (no result: esBAF inh, Statin myotox sup)
COc1ccc(Cc2c(-c3cccc(Cl)c3)nc3ccc(Br)cn23)c(C)c1	esBAF inh 51 (no result: LMP1 NFkB inh, TRPM1 prom inh, MITF TRPM1 HTS)
C[C@@H]1CN([C@H](C)CO)C(=O)c2cc(NS(=O)(=O)c3ccc(Cl)cc3)ccc2O[C@@H]1CN(C)C(=O)Nc1cccc2ccccc12	none (no result: LMP1 NFkB inh, TRPM1 prom inh, MITF TRPM1 HTS, Wnt act)
CCOC(=O)/C(C#N)=C\c1cc(C)n(-c2ccccc2)c1C	none (no result: MITF TRPM1 HTS)
CC(=O)Nc1ccc2c3c(cccc13)CC2	none (no result: MITF TRPM1 HTS)
CCn1c(CCNC(=O)c2ccc(OC)cc2)nnc1SCc1ccc(Cl)cc1Cl	LMP1 NFkB inh 66 (no result: Wnt act)
CCOc1ccc(-c2nnc(-c3ccccc3)n2-c2ccccc2)cc1	Wnt act 59 (no result: MITF TRPM1 HTS)
O=C(O)c1ccc(NC2=C(Cl)C(=O)c3ccccc3C2=O)cc1	TRPM1 prom inh 96
COc1cc(NC(=O)COC(=O)CNC(=O)c2cc(C)cc(C)c2)c(C)cc1[N+](=O)[O-]	none
CC(Sc1cnc2ccccc2n1)C(=O)O (stereo not drawn)	none (no result: esBAF inh, Statin myotox sup)
O=C(Nc1nc2cc3c(cc2s1)OCO3)C1=COCCO1	LMP1 NFkB inh 73, TRPM1 prom inh 83
O=[N+]([O-])c1ccc(O)c(/C=N/Nc2ncnc3c2cnn3-c2ccccc2)c1	LMP1 NFkB inh 46.6
O=C(Nc1ccc(Nc2ccccc2)cc1)c1ccco1	esBAF inh inconclusive (no result: Wnt act)
Cc1ccnc2ccc(-c3nc4ccccc4o3)cc12	Wnt act 67
COc1c(C)cc(S(=O)(=O)NCc2ccco2)c(C)c1C	none
CC1CCc2nc(N)c(C#N)c(-c3ccncc3)c2C1 (stereo not drawn)	none (no result: MITF TRPM1 HTS, Wnt act)
CC(C)C(NC(=O)OCc1ccccc1)C(=O)OCC(=O)N1CCCCC1 (stereo not drawn)	esBAF inh 71.9 (no result: MITF TRPM1 HTS, Wnt act)
CN(C)S(=O)(=O)c1cc(NC(=O)[C@H](Cc2ccccc2)N2C(=O)c3ccccc3C2=O)ccc1Cl	Wnt act 31 (no result: esBAF inh, Statin myotox sup)
CCCCN(C(C)=O)c1c(CC)nc2ccc(C(=O)NCCCN(C)C)cn12	none (no result: LMP1 NFkB inh, TRPM1 prom inh, MITF TRPM1 HTS)

Screens as filed in PubChem BioAssay.
